The compounds below were run on RAF1.
`CN(C)CCOc1ccc(-c2nc(-c3ccc4c(c3)CC/C4=N\O)c(-c3ccncc3)[nH]2)cc1` [SB-590885] was tested, and the Kinases covered was “RAF1”. With `CCCS(=O)(=O)Nc1ccc(F)c(-n2cc(-c3cncc(OC)c3)nn2)c1F` [BI00865461] the Kinases covered was “RAF1”. `O=C1Nc2ccc(C(=O)c3ccco3)cc2C1=Cc1cc(Cl)c(O)c(Cl)c1` [GW406108X] was tested, and the Kinases covered was “RAF1”.

The compounds below were run on RET.
In the case of `COc1cc2c(cc1OC)C(=C(Nc1ccccc1)c1cccc(CN)c1)C(=O)N2` [BIBF0846CL], the Kinases covered is reported as “RET”. For `Cl.O=C(Nc1ccc(Oc2ccc3[nH]c(NC(=O)c4ccccc4)nc3c2)cc1)Nc1cc(C(F)(F)F)ccc1F` [GW709042A], the Kinases covered was “RET”. With `COc1cc2ncnc(Nc3cccc(Cl)c3F)c2cc1O[C@H]1CC[C@H]([C@@H]2NCCNC2=O)CC1` [BI00133844] the Kinases covered was “RET”.

Each compound was assayed on RIPK1.
`CN1C(=O)[C@@H](NC(=O)c2cc(Cc3ccccc3)on2)COc2ccccc21` [GSK481] was tested, and the Kinases covered was “RIPK1”. In the case of `Cn1cc(-c2ccc3c(c2)CCN3C(=O)Cc2cccc(C(F)(F)F)c2)c2c(N)ncnc21` [GSK2606414], the Kinases covered is reported as “RIPK1”. `Cc1cccc(CC(=O)N2CCc3c2ccc(-c2cn(C)c4ncnc(N)c24)c3F)n1` [GSK2656157] was tested, and the Kinases covered was “RIPK1”.

What follows are compounds tested on RIPK2.
In the case of `CC(C)(C)S(=O)(=O)c1ccc2nccc(Nc3n[nH]c4ccc(F)cc34)c2c1` [GSK583], the Kinases covered is reported as “RIPK2”. For `CN(C)CCOc1ccc(-c2nc(-c3ccc4c(c3)CC/C4=N\O)c(-c3ccncc3)[nH]2)cc1` [SB-590885], the Kinases covered was “RIPK2”. `COc1cc(-c2cncc(-c3cnn(C4CCNCC4)c3)c2)cc(OC)c1OC` [K05908] was tested, and the Kinases covered was “RIPK2”.

Each compound was assayed on RIPK3.
`CC(C)S(=O)(=O)c1ccc2nccc(Nc3ccc4scnc4c3)c2c1` [GSK872] was tested, and the Kinases covered was “RIPK3”. In the case of `Cc1cc(-c2cnc(N)c3c(-c4ccc5scnc5c4)csc23)n(C)n1` [GSK843], the Kinases covered is reported as “RIPK3”. For `CNC(=O)c1ccc2c(c1)ncn2-c1ccc(CC(=O)OC(C)(C)C)cc1` [GSK840], the Kinases covered was “RIPK3”.
